Experimental data published in the supplement of paper PMC5662767.
“And” between values parts separate entries of the source, which are not always exact repeats. Equal values may be shown once. Where a name gives a salt, the structure may show the parent alone.

Tested on: Drosophila S2 cl14 SmoIP sensor cells
Test: normalized SmoIP GFP fluorescence (untreated unstimulated = 0%, untreated Hh-stimulated = 100%); higher = more Smo activation sensor fluorescence
Settings: compound concentration: 2 uM, 24 h
[1] = stimulation: Hh conditioned medium (+Hh)
[2] = stimulation: mock conditioned medium (-Hh)
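Note: flow cytometry read-out as median GFP intensity of gated cells, compounds added 30 min before Hh-conditioned or mock medium, mock-treated cells serving as unstimulated baseline.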

| SMILES | normalized SmoIP GFP fluorescence [1] | normalized SmoIP GFP fluorescence [2] |
| --- | --- | --- |
| C[C@H]1[C@H](C)CC[C@]2(C(=O)O)CC[C@]3(C)C(=CC[C@@H]4[C@@]5(C)C[C@@H](O)[C@H](O)[C@@](C)(CO)[C@@H]5CC[C@]43C)[C@H]12 [Asiatic-acid] | 143% | -15.4% |
| CNS(=O)(=O)Cc1ccc2[nH]cc(CCN(C)C)c2c1 [Sumatriptan-succinate] | 99.3% | 1.57% |
| CC(C)N(CCCNC(=O)Nc1ccc(C(C)(C)C)cc1)C[C@H]1O[C@@H](n2ccc3c(N)ncnc32)[C@H](O)[C@@H]1O | 106% and 111% | -4.13% and -1.12% |
| CN1CCN(C(=O)c2cc3cc(Cl)ccc3[nH]2)CC1 | 101% | -2.71% |
| Cc1cnc(-c2cc(N3CCN(C(=O)CCS(C)(=O)=O)CC3)ncc2Cl)c(C)c1 | 102% | -1.63% |
| CC(=O)c1c(C)c2cnc(Nc3ccc(N4CCNCC4)cn3)nc2n(C2CCCC2)c1=O | 150% | 3.72% |
| CN(C)CC(=O)Nc1ccc2[nH]c(=O)c3ccccc3c2c1 | 113% | -1.97% |
| CCC(CC)CC1(C(=O)Nc2ccccc2SC(=O)C(C)C)CCCCC1 [dalcetrapib-jtt-705] | 137% | -10.6% |
| Cc1cc(Nc2ncc(Cl)c(Nc3ccccc3S(=O)(=O)C(C)C)n2)c(OC(C)C)cc1C1CCNCC1 | 113% | 3.77% |
| Cc1ccc(C(=O)Nc2cccc(C(F)(F)F)c2)cc1Nc1nc(-c2cccnc2)nc2c1cnn2C | 140% | -9.04% |
| CNC(=O)c1nn(C)c2c1C(C)(C)Cc1cnc(Nc3ccc(N4CCN(C)CC4)cc3)nc1-2 | 107% | -11.7% |
| COc1cc2ncnc(Nc3ccc(F)c(Cl)c3)c2cc1OCCCN1CCOCC1 [Gefitinib] | 116% | -4.53% |
| CN1CCN(C(c2ccccc2)c2ccccc2)CC1 [cyclizine-2hcl] | 104% | -5.15% |
| COc1ncc(-c2ccc3nccc(-c4ccnnc4)c3c2)cc1NS(=O)(=O)c1ccc(F)cc1F | 57.4% | -10.6% |
| Nc1ccccc1NC(=O)c1ccc(CNc2nccc(-c3cccnc3)n2)cc1 [MGCD0103(Mocetinostat)] | 214% | 9% |
| Cn1cnc2c(F)c(Nc3ccc(Br)cc3Cl)c(C(=O)NOCCO)cc21 | 126% | 42.9% |
| CCOC(=O)[C@H](CCc1ccccc1)N[C@H]1CCCN2CCC[C@H](C(=O)O)N2C1=O [cilazapril-monohydrate-inhibace] | 111% | 6.28% |
| CC(=O)O/N=C1\C(=O)N(Cc2cc(Cl)ccc2Cl)c2ccc(Cl)cc21 | 106% | -2.93% |
| O=C1C[C@@H](c2ccc(O)cc2)Oc2cc(O)cc(O)c21 [Naringenin] | 106% | -6.61% |
| Cn1cc(-c2cnn3c(N)c(Br)c([C@@H]4CCCNC4)nc23)cn1 | 185% | 5.65% |
| Cc1ccc(S(=O)(=O)C=CC#N)cc1 | 121% | 2.86% |
| N#Cc1cc(CN2CCC(Nc3ncnc4sc(Cl)cc34)CC2)ccc1F | 129% | -12.6% |
| CNCc1ccc(-c2[nH]c3cc(F)cc4c3c2CCNC4=O)cc1 | 115% | 0.489% |
| NCCc1c[nH]cn1 [histamine-2hcl] | 104% | 1.21% |

| SMILES | normalized SmoIP GFP fluorescence [1] | normalized SmoIP GFP fluorescence [2] |
| --- | --- | --- |
| COc1cc2ncnc(Oc3cccc(NC(=O)Nc4cc(C(C)(C)C(F)(F)F)on4)c3)c2cc1OC | 138% | -13.4% |
| Cc1cc(-c2ccc(CC(=O)Nc3ccc(-c4cccnc4)cc3)cc2)ccn1 | 247% | 10.6% |
| CN(C)C1CCN(C(=O)c2ccc(NC(=O)Nc3ccc(-c4nc(N5CCOCC5)nc(N5CCOCC5)n4)cc3)cc2)CC1 | 53% | -21.4% |
| c1cc(-c2cnn3cc(-c4ccc(N5CCNCC5)cc4)cnc23)c2cccnc2c1 | 120% | 2.12% |
| CC1(C)CNc2cc(NC(=O)c3cccnc3NCc3ccncc3)ccc21 [Motesanib-Diphosphate] | 136% | 43.3% |
| C[C@H]1c2cccc(O)c2C(=O)C2=C(O)[C@]3(O)C(=O)C(C(N)=O)=C(O)[C@@H](N(C)C)[C@@H]3[C@@H](O)[C@@H]21 [doxycycline-hcl] | 101% | -1.63% |
| CC(=O)N1CCN(c2ccc(OCC3COC(Cn4ccnc4)(c4ccc(Cl)cc4Cl)O3)cc2)CC1 (centres undefined) [Ketoconazole] | 109% | 2.64% |
| CCN(c1cc(-c2ccc(CN3CCOCC3)cc2)cc(C(=O)NCc2c(C)cc(C)[nH]c2=O)c1C)C1CCOCC1 | 106% | -3.39% |
| CO[C@H]1/C=C\C=C(/C)C(=O)NC2=CC(=O)C(NCCN(C)C)=C(C[C@@H](C)C[C@H](OC)[C@H](O)[C@@H](C)/C=C(\C)[C@@H]1OC(N)=O)C2=O [17-DMAG,Hydrochloride-Salt] | 219% | 44.8% |
| CC(C(O)c1ccc(O)cc1)N1CCC(Cc2ccccc2)CC1 (centres undefined) [ifenprodil-tartrate] | 103% | -5.15% |
| CCCC(=O)OCOC(=O)C1=C(C)NC(C)=C(C(=O)OC)C1c1cccc(Cl)c1Cl (centres undefined) [cleviprex-clevidipine] | 119% | -12.9% |
| O=C(NOCC1CC1)c1ccc(F)c(F)c1Nc1ccc(I)cc1Cl | 112% | 10.7% |
| CS(=O)(=O)c1cccc(CNc2nc(Nc3ccc4c(c3)CCC(=O)N4)ncc2C(F)(F)F)c1 | 209% | 71.5% |
| Cc1c(C(=O)NN2CCCCC2)nn(-c2ccc(Cl)cc2Cl)c1-c1ccc(Cl)cc1 | 107% | 2.46% |
| CC(C)OC(=O)OCOP(=O)(CO[C@H](C)Cn1cnc2c(N)ncnc21)OCOC(=O)OC(C)C [Tenofovir-Disoproxil-Fumarate] | 91.2% | 2.43% |
| Cn1cc(/C=C2\C(=O)Nc3cccnc32)c2ccccc21 | 158% | 60.2% |
| Cc1cc(O)c2c(c1)C(=O)c1cccc(O)c1C2=O [Chrysophanic-acid-Chrysophanol] | 133% | -7.42% |
| CC(C)c1noc(N2CCC(COc3ccc(-c4ccc(S(C)(=O)=O)cc4)nc3)CC2)n1 | 110% | -3.09% |
| Oc1cc(O)cc(/C=C/c2ccc(O)c(O)c2)c1 [piceatannol] | 114% | -2.08% |
| CCN(CC)CCOC(=O)c1ccc(N)cc1 [procaine-novocaine-hcl] | 107% | -3.5% |
| CC1CCN(CC[C@H]2CCCN2S(=O)(=O)c2cccc(O)c2)CC1 | 108% | 1.21% |
| O=C1NC(=O)/C(=C/c2ccc(-c3ccc(F)cc3O)o2)S1 | 99.3% | 0.588% |
| CC(C)(Oc1ccc(C2CC2(Cl)Cl)cc1)C(=O)O (centres undefined) [ciprofibrate] | 108% | -5.35% |
| CCc1ccc(OCc2ccccc2C(=O)Nc2ccc3nc(C)cc(N)c3c2)cc1 | 164% | 14.4% |

| SMILES | normalized SmoIP GFP fluorescence [1] | normalized SmoIP GFP fluorescence [2] |
| --- | --- | --- |
| CCCc1nn(C)c2c(=O)[nH]c(-c3cc(S(=O)(=O)N4CCN(C)CC4)ccc3OCC)nc12 [Sildenafil-citrate] | 76.3% | -1.88% |
| Oc1ccc(Nc2nc(-c3ccc(Cl)cc3)cs2)cc1 | 113% | -0.151% |
| COC1=C2C[C@@H](C)C[C@H](OC)[C@H](O)[C@@H](C)/C=C(\C)[C@H](OC(N)=O)[C@@H](OC)/C=C\C=C(/C)C(=O)NC(=CC1=O)C2=O [geldanamycin] | 209% | 46.6% |
| COCCc1ccc(OCC(O)CNC(C)C)cc1 (centres undefined) [metoprolol-tartrate] | 138% | -9.85% |
| CCn1c2ccccc2c2cc(Nc3ccnc(NCCCN4CCOCC4)n3)ccc21 [ehop-016] | 100% | -3.62% |
| CC(=O)Nc1nc2c(Oc3cc(-c4ccc(C(F)(F)F)cc4)ncn3)cccc2s1 | 111% | -4.7% |
| CCCCOc1ccc(CC(=O)NO)cc1 [bufexamac] | 98.6% | -3.05% |
| CN1C2CCC1CC(OC(=O)C(O)c1ccccc1)C2 (centres undefined) [homatropine-bromide] | 102% | -4.81% |
| C[C@@H](O[C@H]1OCCN(Cc2n[nH]c(=O)[nH]2)[C@H]1c1ccc(F)cc1)c1cc(C(F)(F)F)cc(C(F)(F)F)c1 [Aprepitant] | 115% | -5.98% |
| CCOC(=O)C1=C(N)Oc2ccc(Br)cc2C1C(C#N)C(=O)OCC (centres undefined) | 97.9% | 1.03% |
| CN1CCc2c(c3ccccc3n2Cc2ccc(C(=O)NO)cc2)C1 [tubastatin-a] | 108% | -3.05% |
| OCCOCCN1CCN(C2=Nc3ccccc3Sc3ccccc32)CC1 [Quetiapine-fumarate(Seroquel)] | 106% | -9.58% |
| CCCSc1nc(N[C@@H]2C[C@H]2c2ccc(F)c(F)c2)c2nnn([C@@H]3C[C@H](OCCO)[C@@H](O)[C@H]3O)c2n1 [ticagrelor] | 113% | -3.39% |
| Cc1ccc(Nc2nccc(N(C)c3ccc4c(C)n(C)nc4c3)n2)cc1S(N)(=O)=O [Pazopanib-Hydrochloride] | 117% | -4.53% |
| CCNC(=O)c1[nH]nc(-c2cc(Cl)c(O)cc2O)c1-c1ccc(OC)cc1 | 188% | 23.1% |
| Cc1nc(NC(=O)N2CCC[C@H]2C(N)=O)sc1-c1ccnc(C(C)(C)C(F)(F)F)c1 | 102% | -1.23% |
| Cc1ccccc1C(=O)Nc1ccc(C(=O)N2CCCC(N(C)C)c3ccccc32)cc1 (centres undefined) [mozavaptan] | 105% | -2.08% |
| COc1cc2c(cc1OC)CN(CCc1ccc(NC(=O)c3cc(OC)c(OC)cc3NC(=O)c3cnc4ccccc4c3)cc1)CC2 [tariquidar] | 120% | 2.77% |
| C[C@@]1(c2cc(-c3cncnc3)c(F)cc2F)CCSC(N)=N1 | 97% | 10.2% |
| O=C(O)c1cc2cccc([N+](=O)[O-])c2[nH]1 | 136% | 24.3% |
| O=C(O)c1cccc(-c2noc(-c3ccccc3F)n2)c1 | 116% | -0.662% |
| CC(C)c1cc(C(C)C)c(CC(=O)NS(=O)(=O)Oc2c(C(C)C)cccc2C(C)C)c(C(C)C)c1 [Avasimibe(CI-1011)] | 111% | -15.8% |
| Cc1cc(C(C)Nc2ccccc2)c2nc(N3CCOCC3)cc(=O)n2c1 (centres undefined) | 126% | -0.265% |
| CC(C)C[C@H](NC(=O)CNC(=O)c1cc(Cl)ccc1Cl)B(O)O | 82.1% | 26% |
